PubChem BioAssay (NCI)
The panel holds about 83,000 compounds, 20% with a hit somewhere; the sample as a whole holds those more often.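 Percent growth is the endpoint: 0 to 100 indicates growth inhibition (40 means 60% inhibition), 0 means no net growth, and negative values indicate cell death.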 Calls of active or inactive are those of the source. Rule for the calls: active = growth percent below 10; inactive = the rest.

Legend:
Assay in all cases: NCI-60 one-dose screen, 48 h (100 = growth as untreated, 0 = no growth, -100 = all killed)
Conditions in all cases: 10 µM unless noted
NCI-H23 lung = tested on: NCI-H23 lung
NCI-H226 lung = tested on: NCI-H226 lung
NCI-H322M lung = tested on: NCI-H322M lung
HOP-62 NSCLC = tested on: HOP-62 NSCLC
NCI-H460 lung = tested on: NCI-H460 lung
HOP-92 NSCLC = tested on: HOP-92 NSCLC
NCI-H522 lung = tested on: NCI-H522 lung
A549/ATCC NSCLC = tested on: A549/ATCC NSCLC
786-0 renal = tested on: 786-0 renal
COLO 205 colon = tested on: COLO 205 colon

Measured: growth

Oc1ccc(/C=C/c2ccc(O)cc2)cc1
inactive: NCI-H23 lung 62.2% | NCI-H226 lung 90.8% | NCI-H322M lung 58.5% | HOP-62 NSCLC 71.4% | NCI-H460 lung 34.5% | HOP-92 NSCLC 73.2% | A549/ATCC NSCLC 60.7% | 786-0 renal 24.3% | COLO 205 colon 134%
active: NCI-H522 lung -0.122%

NC(=O)c1c(NC(=O)c2cccs2)sc2c1CCC(=O)C2
active: NCI-H522 lung -0.894%
inactive: NCI-H23 lung 20.4% | NCI-H226 lung 82.9% | NCI-H322M lung 77.2% | HOP-62 NSCLC 84.6% | NCI-H460 lung 87.5% | HOP-92 NSCLC 36.7% | A549/ATCC NSCLC 84.8% | 786-0 renal 76% | COLO 205 colon 34.2%

Oc1c(CN2CCC(N3CCCCC3)CC2)cc(Cc2cc(CN3CCC(N4CCCCC4)CC3)c(O)c3ncccc23)c2cccnc12
active: NCI-H226 lung 5.18% | NCI-H460 lung 5.8% | NCI-H522 lung -34.7% | COLO 205 colon -3.12%
inactive: NCI-H23 lung 39.3% | NCI-H322M lung 19.7% | HOP-62 NSCLC 18.6% | HOP-92 NSCLC 30.5% | A549/ATCC NSCLC 22.9% | 786-0 renal 24.4%

Cc1ccc(C(=O)c2ccc(CC(=O)N=Nc3c(O)[nH]c4ccc(Br)cc34)n2C)cc1
inactive: NCI-H23 lung 76.1% | NCI-H226 lung 77.9% | NCI-H322M lung 92% | HOP-62 NSCLC 89.6% | NCI-H460 lung 104% | HOP-92 NSCLC 106% | NCI-H522 lung 84.1% | A549/ATCC NSCLC 87.2% | 786-0 renal 97.6% | COLO 205 colon 106%

Cc1ccc2c(-n3nc(C#N)c(C#N)c3N)cc(=O)[nH]c2c1
inactive: NCI-H23 lung 88.9% | NCI-H226 lung 78.7% | NCI-H322M lung 66.8% | HOP-62 NSCLC 68.1% | NCI-H460 lung 81.1% | HOP-92 NSCLC 84.3% | NCI-H522 lung 77% | A549/ATCC NSCLC 91% | 786-0 renal 85.3% | COLO 205 colon 97.8%

Cc1ccc(C)c2c(C)c(C(=O)Nc3cccc(-n4cccn4)c3)oc12
inactive: NCI-H23 lung 73.1% [50 µM] | NCI-H226 lung 62.1% [50 µM] | NCI-H322M lung 86.5% [50 µM] | HOP-62 NSCLC 99.4% [50 µM] | NCI-H460 lung 56.4% [50 µM] | HOP-92 NSCLC 90.8% [50 µM] | NCI-H522 lung 32% [50 µM] | A549/ATCC NSCLC 58.4% [50 µM] | 786-0 renal 82.2% [50 µM] | COLO 205 colon 62.8% [50 µM]

CCCCCCCCCCCCCOC(=O)c1c(C)[nH]c(/C=C2\N=C(c3ccc[nH]3)C=C2OC)c1C
active: NCI-H226 lung -38.1% | HOP-92 NSCLC -6.46% | NCI-H522 lung 5.93% | A549/ATCC NSCLC -4.51% | COLO 205 colon 7.58%
inactive: NCI-H23 lung 31.4% | NCI-H322M lung 32.7% | HOP-62 NSCLC 30.1% | NCI-H460 lung 16.1% | 786-0 renal 22.3%

N#C/C(=C\c1cn(Cc2ccccc2)c2ccccc12)C(=O)Nc1ncc(Cc2ccccc2Cl)s1
inactive: NCI-H322M lung 36.1% | HOP-62 NSCLC 12.5% | NCI-H522 lung 30.3%
active: NCI-H23 lung -29.3% | NCI-H226 lung -33.6% | NCI-H460 lung -44.2% | HOP-92 NSCLC -6.07% | A549/ATCC NSCLC 8.73% | 786-0 renal 6.01% | COLO 205 colon -2.97%

c1ccc2c(c1)CCCc1nnc3nc4ccccc4n3c1-2
inactive: NCI-H23 lung 46.7% | NCI-H226 lung 51.2% | NCI-H322M lung 48.2% | HOP-62 NSCLC 34.8% | NCI-H460 lung 25.8% | NCI-H522 lung 55.6% | A549/ATCC NSCLC 29.9% | 786-0 renal 34.2% | COLO 205 colon 12%
active: HOP-92 NSCLC -2.09%

N#Cc1cncc(-c2ccc3ncnc(Nc4cccc(Cl)c4)c3c2)c1
inactive: NCI-H23 lung 62.4% | NCI-H226 lung 69.9% | NCI-H322M lung 28.7% | HOP-62 NSCLC 61.5% | NCI-H460 lung 75.2% | HOP-92 NSCLC 18.6% | NCI-H522 lung 65.2% | A549/ATCC NSCLC 62.3% | 786-0 renal 61.6% | COLO 205 colon 96.6%

Cc1ccc(-c2nc(N3CCNCC3)c3oc(-c4ccc(C)cc4)nc3n2)cc1
active: NCI-H460 lung -68.3% | A549/ATCC NSCLC -83.3% | 786-0 renal -92.2% | COLO 205 colon -81.2%
inactive: NCI-H23 lung 75.6% | NCI-H226 lung 97.6% | NCI-H322M lung 47.9% | HOP-62 NSCLC 76.1% | HOP-92 NSCLC 88.9% | NCI-H522 lung 76.1%

Cc1ccc(-c2csc(N(C(=O)N3CCN(c4cc5c(cc4F)c(=O)c(C(=O)O)cn5C4CC4)CC3)c3ccccc3)n2)cc1
active: NCI-H23 lung -0.349% | NCI-H226 lung 7.91% | NCI-H322M lung 4.96% | HOP-62 NSCLC 4.78% | NCI-H460 lung 5.91% | HOP-92 NSCLC -18% | NCI-H522 lung -0.464% | 786-0 renal 4.6% | COLO 205 colon 8.13%
inactive: A549/ATCC NSCLC 13.7%

C=C1C(=O)O[C@H]2[C@H]1CC/C(Cn1cc(CCC)nn1)=C\CC[C@@]1(C)O[C@@H]21
active: NCI-H226 lung -37.4% | HOP-92 NSCLC -11.2% | NCI-H522 lung -70.7% | 786-0 renal 3.66% | COLO 205 colon -72.1%
inactive: NCI-H23 lung 41.1% | NCI-H322M lung 90.2% | HOP-62 NSCLC 73.9% | NCI-H460 lung 61.4% | A549/ATCC NSCLC 68.2%

O=C1Nc2ccccc2C1(c1c[nH]c2ccccc12)c1c[nH]c2ccccc12
inactive: HOP-62 NSCLC 49.3% | NCI-H460 lung 70.6% | NCI-H522 lung 21.6% | A549/ATCC NSCLC 58.7% | 786-0 renal 83.7%
active: NCI-H23 lung -13.5% | NCI-H226 lung 8.63% | NCI-H322M lung -15.6% | HOP-92 NSCLC -6.64% | COLO 205 colon -27.7%

C=C1C(=O)O[C@H]2[C@H]1CC/C(COC(=O)CSCSCC(=O)OC/C1=C/CC[C@@]3(C)O[C@H]3[C@H]3OC(=O)C(=C)[C@@H]3CC1)=C\CC[C@@]1(C)O[C@@H]21
inactive: NCI-H23 lung 24.6% | NCI-H322M lung 79.1% | HOP-62 NSCLC 82.7% | NCI-H460 lung 13.6% | A549/ATCC NSCLC 72.1%
active: NCI-H226 lung -7.99% | HOP-92 NSCLC -13.3% | NCI-H522 lung -77.8% | 786-0 renal -6.8% | COLO 205 colon -65.5%

O=C(Nc1ncc(Cc2ccccc2)s1)c1ccc2c(c1)OCCCO2
active: NCI-H522 lung -4.73%
inactive: NCI-H23 lung 29.1% | NCI-H226 lung 46.2% | NCI-H322M lung 45.4% | HOP-62 NSCLC 31.9% | NCI-H460 lung 15.2% | HOP-92 NSCLC 58.7% | A549/ATCC NSCLC 33.5% | 786-0 renal 36.3% | COLO 205 colon 12%

COc1ccc(Oc2nc(Nc3ccc(N4CCOCC4)cc3)ncc2NC(=O)Nc2cc(OC)cc(OC)c2)cc1
active: NCI-H460 lung -36.5% | HOP-92 NSCLC -11.5% | NCI-H522 lung 4.69% | A549/ATCC NSCLC 2.22% | COLO 205 colon -54.8%
inactive: NCI-H23 lung 33.2% | NCI-H226 lung 32.7% | NCI-H322M lung 23.3% | HOP-62 NSCLC 48.2% | 786-0 renal 22.5%

COc1cccc(CNc2c3ccccc3nc3ccccc23)c1
inactive: NCI-H23 lung 37.3% | NCI-H226 lung 48.1% | NCI-H322M lung 44% | HOP-62 NSCLC 46.5% | NCI-H460 lung 10% | HOP-92 NSCLC 25.5% | NCI-H522 lung 61.7% | A549/ATCC NSCLC 30.2% | 786-0 renal 37.3%
active: COLO 205 colon 9.63%

COc1ccc(/C(C)=C(\c2ccc(Cl)cc2)c2ccc(OCCN3CCCCC3)cc2)cc1
active: 786-0 renal -5.84% | COLO 205 colon -4.92%
inactive: NCI-H23 lung 57.9% | NCI-H226 lung 89.4% | NCI-H322M lung 68.8% | HOP-62 NSCLC 68.6% | NCI-H460 lung 24.6% | HOP-92 NSCLC 70.3% | NCI-H522 lung 78.3% | A549/ATCC NSCLC 38.5%

O=C(NNC(=O)c1nc2cc(F)ccc2n2cccc12)c1cnccn1
inactive: NCI-H23 lung 45.7% | NCI-H226 lung 42.4% | NCI-H322M lung 45.2% | HOP-62 NSCLC 29.7% | NCI-H460 lung 14.7% | HOP-92 NSCLC 47.7% | NCI-H522 lung 56.1% | A549/ATCC NSCLC 28.5% | 786-0 renal 51.9% | COLO 205 colon 16.5%

CC1(C)CC[C@]2(CO)CC[C@]3(C)[C@H](CC[C@@H]4[C@@]5(C)CCCNC(C)(C)[C@@H]5CC[C@]43C)[C@H]2[C@H]1O
inactive: NCI-H23 lung 88.1% | NCI-H226 lung 103% | NCI-H322M lung 93.8% | HOP-62 NSCLC 98% | NCI-H460 lung 11.7% | HOP-92 NSCLC 83.8% | NCI-H522 lung 92.1% | A549/ATCC NSCLC 73% | 786-0 renal 96.7%
active: COLO 205 colon 0.611%

COc1cc(NC(=O)c2cncnc2Nc2ccc3c(ccn3Cc3ccccn3)c2)cc(OC)c1
inactive: NCI-H23 lung 68.6% | NCI-H226 lung 76.1% | NCI-H322M lung 76.4% | HOP-62 NSCLC 43.9% | NCI-H460 lung 20.5% | HOP-92 NSCLC 54.2% | NCI-H522 lung 38.9% | A549/ATCC NSCLC 53.9% | 786-0 renal 49.4% | COLO 205 colon 44.9%
